High-throughput results: PubChem, Sanford-Burnham Center for Chemical Genomics
Compounds with a hit are over-represented: about 3.1% of the library has one in this group of screens.
KKLEB tox – counter-screen for CF NF-kB inhibitors: cytotoxicity. KKLEB CF airway cells viability, ATPlite luminescence, overnight; active compounds read low; cells stimulated with P. aeruginosa culture filtrate. activity change (cytotoxicity), % at 5 µM. actives 0.36% (n = 360,000). AID 602141;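 active means corrected activity change at or below -50% at 5 µM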
PPC-1+TRAIL kill – compounds killing PPC-1 cancer cells with TRAIL present (potentiator screen, no TRAIL-free arm); PPC-1 cells + TRAIL, ATPLite viability luminescence; cell killing (% activity), % at 4 µM or 5 µM; actives 0.41% (n = 220,000); AID 1443;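 active means cell killing above 50% in the first pass at 4 µM, then a duplicate retest at 5 µM averaging 50% or more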;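 further: plate controls were cells with TRAIL plus DMSO for no effect and medium-only wells lacking cells for full effect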
Peg3 promoter – reduces Peg3 promoter-driven luciferase expression in HeLa. HeLa PEG-Prom luciferase reporter, luminescence, overnight. inhibition, % at 20 µM. actives 1.7% (n = 360,000);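 active means inhibition of at least 50% at 20 µM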
TRAIL sens C8 – sensitizes caspase-8 expressing cells to TRAIL. NB7+C8 cells + TRAIL, ATPlite viability luminescence. inhibition (viability loss, TRAIL sensitization), % at 10 µM. actives 1% (n = 360,000). AID 624354;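 active means compounds causing at least 50% loss of cell viability in the single-dose screen, relative to plate controls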
HIF-2a block – inhibitors of HIF-2a | 786-0 RCC cells HIF-2a reporter, luciferase luminescence, overnight | inhibition, % at 18.8 µM | actives 0.72% (n = 360,000);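 active means inhibition of the luminescence signal of 40% or more relative to plate controls, in a single-dose primary screen at 18.75 µM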
CF NFkB block – blocks PAF-induced NF-kB reporter in cystic fibrosis cells; KKLEB NF-kB-GFP reporter, GFP fluorescence overnight; inhibition, % at 5 µM; actives 0.86% (n = 360,000);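 active means at least 50% inhibition at 5 µM, scaled per plate between neutral and stimulator controls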;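 further: PAF is a Pseudomonas aeruginosa culture filtrate used as stimulus; plate controls were PAF-stimulated DMSO wells for no effect and unstimulated DMSO wells for full effect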
CF NFkB inh conf – confirmation of cystic fibrosis induced NF-kB inhibitors. shares compounds with CF NFkB block. KKLEB CF airway cells, PAF-induced NF-kB-GFP fluorescence, overnight. inhibition, % at 5 µM. actives 64% (n = 1,300); in the data active means inhibition above about 40%;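 further: stimulus PAF is a Pseudomonas aeruginosa filtrate and not platelet activating factor; plate controls were DMSO wells with stimulus for no effect and unstimulated DMSO wells for full effect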
The depositor's hits bear a star; . = no result given.

SMILES	KKLEB tox	PPC-1+TRAIL kill	Peg3 promoter	TRAIL sens C8	HIF-2a block	CF NFkB block	CF NFkB inh conf
Cc1cccn2c(CNCC3(c4ccccc4)CCCC3)c(C(=O)N3CCOCC3)nc12	-28	13	47	16	13	59*	6
CC1CCN(CC2C(=O)O[C@@H]3C[C@@]4(C)CCC[C@H](C)C4=C[C@H]23)CC(C)(C)C1 (some centres not stated)	-21	.	-17	-3	-16	84*	34
CCCc1cc(C(=O)N2CCCC(C(=O)c3cc(C)c(OC)c(C)c3)C2)n(C)n1 (configuration not stated)	0	.	22	-1	16	1	.
COc1ccc(-c2cc(NC=O)c3ncc(-c4cnn(C)c4)n3c2)cc1	-11	.	22	-12	-4	-12	.
CC1=C(/C=C/C(C)=C/C=C/C(C)=C\C(=O)O)C(C)(C)CCC1	-9	.	-20	9	13	66*	70*
O=C(Nc1ccc(Oc2ccccc2)cc1)c1ccc2sc([C@H]3C[C@H](O)[C@@H](CO)O3)nc2c1	6	.	-27	43	-97	54*	46*
NC(=O)N/N=C/c1c(Sc2nnnn2-c2ccccc2)nc2ccccn2c1=O	-38	-13	103*	-25	3	71*	72*
O=S(=O)(c1ccccc1)N1CCN(c2cccc(Cl)c2)CC1	14	.	3	6	-1	-14	.
O=[N+]([O-])c1ccc(N=Nc2ccc(O)cc2O)cc1	-27	17	-12	-5	-12	40	.
CC(=O)OCCN1c2ccccc2Sc2cnccc21	-3	.	26	1	24	65*	67*
Cc1ccc(S(=O)(=O)N2C[C@H]3N(C(=O)OC(C)C)N(C(=O)OC(C)C)C[C@H](OC(=O)Nc4cccs4)[C@@]3(O)C2)cc1	-7	.	4	4	13	17	.
CSc1ncccc1C(=O)OCC(=O)N1CCc2ccccc21	-4	.	-49	10	-15	6	.
COCCNC(=O)C1(C)CCCN(C(=O)c2ccc(C(=O)OC)cc2)C1 (configuration not stated)	10	.	2	2	-2	-12	.
Cc1cn([C@H]2C[C@H](O)[C@@H](/C=C/C(=O)NCCc3cccs3)O2)c(=O)[nH]c1=O	-9	.	8	-20	6	-6	.
CCc1nc2ccc(C(=O)Nc3cccc(OCC(=O)N(C)C)c3)cn2c1N(C)Cc1cc2ccccc2s1	-10	.	73*	12	-19	53*	14
CCC(CO)Oc1cc(NCc2ccc(Cl)cc2Cl)c2ncn(C(C)C)c2c1 (configuration not stated)	-2	.	14	7	20	60*	45*
FC(F)(F)c1nnc2c(Sc3ccccc3)nc3ccccc3n12	11	-10	3	15	-60	79*	84*
CCOC(=O)c1c(NC(=O)COC(=O)/C=C/c2ccccc2)sc(C(=O)NC)c1C	-5	.	-1	4	8	-7	.
COc1ccc(-c2ccc(CN3C(CC(C)C)C(=O)N(Cc4cn(Cc5ccco5)nn4)CCS3(=O)=O)cc2)cc1 (configuration not stated)	-9	.	19	19	17	57*	36
Cc1nc(SCc2nc3ccc([N+](=O)[O-])cc3[nH]2)c2oc3ccccc3c2n1	6	.	30	1	-17	-28	.
CCCCCCn1cc(CN2CC(N3CCN(Cc4ccccc4F)CC3)CS2(=O)=O)nn1 (configuration not stated)	.	.	.	5	11	.	.
CC(=O)Oc1ccc(N(C(C)=O)S(=O)(=O)c2cccs2)c2ccccc12	-12	0	8	17	-4	56*	67*
Cn1cccc1C(=O)NC(=O)COC(=O)c1ccc(S(C)(=O)=O)c([N+](=O)[O-])c1	-18	.	102*	8	36	67*	59*
O=C(NCCc1c[nH]c2ccccc12)C(=O)NCC(c1ccco1)N1CCN(c2ccc(F)cc2)CC1 (configuration not stated)	-48	13	26	22	21	51*	-17
CCOC(=O)N1CCN(C(=O)CCN2C(=O)/C(=C\c3cccc(OC)c3)SC2=S)CC1	5	.	43	34	14	8	.
Cc1ccc(-c2nc3cc(N)ccc3o2)cc1Br	4	.	-303	24	-126	-4	.
CCCCCCN1C[C@H](O)[C@@H](n2cc(C3CC3)nn2)C[C@@H]1c1ccc(OC)cc1	-15	.	-17	28	-1	14	.
